The values that follow come from ChEMBL document CHEMBL1201862, “PubChem BioAssay data set” (2004).

Hit rate of the full screen: of about 58,000 sequences, about 4,600 (7.9%) were called active. Rule as the data show it: active = GI50 up to about 1.1 µM and inactive = higher. Only a selection was taken, and actives are over-represented in it overall. Entries with a potency or affinity are not part of this list.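 Interpolation was linear, between the two tested concentrations surrounding the appropriate level; five concentrations were tested over 48 hours in 96-well plates. GI50 is the concentration that inhibits growth by half.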

The assay relates to SW-620. Put plainly: NCI tumour cell line growth inhibition, 48 h.
Substance “[Bis(aminomethyl)dimethylsilane]tetrachloroplatinum(IV), CHEMBL2146190” had a GI50 of 1.89 µM.
The figure for “[Bis(aminomethyl)diethylsilane]tetrachloroplatinum(IV), CHEMBL2146203” is 0.483 µM.
“cis-Bis[[(trimethylsilyl)methyl]amino]tetrachloroplatinum(IV), CHEMBL2146191”: the GI50 was determined as 2.4 µM.
“[Bis(aminomethyl)ethylmethylsilane]tetrachloroplatinum(IV), CHEMBL2146192” returned a GI50 of 1.02 µM.
Take “[Bis(aminomethyl)pentamethylenesilane]dichloropaltinum(II), CHEMBL2146202”: the GI50 stood at 6.7 µM.
In turn, “[Bis(aminomethyl)dimethylsilane]dichloroplatinum (II), CHEMBL2146201” came in with a GI50 of 4.86 µM.
Substance “[Bis(aminomethyl)pentamethylenesilane]tetrachloropaltinum(IV), CHEMBL2146204” returned a GI50 of 1.06 µM.
The figure for “[Bis(aminomethyl)tetramethylenesilane]tetrachloropaltinum(IV), CHEMBL2146189” is 1.49 µM; for CISPLATIN, CHEMBL11359 it is 3.87 µM.
The figure for “mu-(1,7-nanodiamine-N,N')bis-(cis-aminedichloroplatimum (II)), CHEMBL2146215” is 32.1 µM; for “[Bis(aminomethyl)tetramethylenesilane]dichloropaltinum(II), CHEMBL2146205” it is 5.16 µM.
